# Pf growth 96h: inhibits malaria parasite growth, 96 h. P. falciparum luciferase reporter growth, 96 h. Potency, µM (series often up to 28.7 µM), for the others: at the top dose activity change, negative = inhibition, usual class: inhibitors. 320,000 compounds, 6.9% hits. AID 504834; further: potency means the concentration at half of the fitted maximal effect; on the % scale 0 is the no-effect control and ±100 the full control effect
#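 Infected RBCs, 2% Hct / 0.05% parasitemia final; luciferase-reporter P. falciparum; cpd 96 h, 37 C, 5% CO2; luciferase detection reagent; luminescence.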
# HCV inh: blocks hepatitis C virus. 340,000 compounds, 3.4% hits. Huh7.5.1 HCVcc-Cre infection, luciferase reporter, 44 h. Potency, µM (series often up to 41.8 µM), inactives show at the highest dose activity change, negative = inhibition, actives largely listed as inhibitors; further: potency means the concentration at half of the fitted maximal effect; on the % scale 0 is the no-effect control and ±100 the full control effect
#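 Compounds are dispensed onto cells plated 4 h earlier at 1,000 per well, with HCVcc-Cre virus (about 0.5 moi) added next. Following 44 h of culture, luminescent signal is measured for 15 sec after 15 min with substrate at room temperature.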
# Pf growth 48h: P. falciparum growth inhibition at 48 hours (one generation). P. falciparum luciferase growth in erythrocytes, 48 h. 310,000 compounds, 5.9% hits. Potency, µM (top dose mostly 28.7 µM), for the others: top-dose activity change, negative = inhibition, usual class: inhibitors. AID 504832; further: potency means the concentration at half of the fitted maximal effect; on the % scale 0 is the no-effect control and ±100 the full control effect
#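 Luminescence readout; reporter = integrated firefly luciferase in P. falciparum. RBC culture at 2% hematocrit, 0.1% parasitemia final, 37 C/5% CO2; decreased signal taken as growth inhibition.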
# SARS PLP yeast: inhibitors of SARS-CoV papain-like protease in yeast | S. cerevisiae expressing SARS-CoV PLpro, growth rescue | Potency, µM (series often up to 32.9 µM), inactives show at the highest dose activity, positive = growth rescue, hits mostly activators | 330,000 compounds, 0.19% hits | AID 485353; calls by dose curve; further: potency means the concentration at half of the fitted maximal effect; 0% is about no effect; nearly all actives have a fitted effect of over 55% in size
# HCMV inh: inhibitors of human cytomegalovirus; 410,000 compounds, 4.5% hits; activity change, negative = inhibition, % at 57.5 µM; AID 1259415; HFF cells, HCMV-luciferase reporter, 72 h; hits give low values; in the data active means activity change below about -60%; inconclusive means no clear call, values can overlap the other calls; inactive means above about -39%; further: on the % scale 0 is the no-effect control and ±100 the full control effect
#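 Inhibition of viral replication was scored as loss of reporter luminescence in HFFs infected with HCMV-luciferase (MOI 1 PFU/cell) for 72 h; compounds tested at 2 doses, normalized to buffer and Salinomycin controls.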
# Sm TGR block: S. mansoni TGR enzyme inhibition | Q962Y6 | purified TGR, DTNB reduction, TNB absorbance 405 nm | Potency, µM (highest dose often 114 µM), for inactives: top-dose activity change, negative = inhibition, hits mostly inhibitors | 360,000 compounds, 3% hits; further: potency means the concentration at half of the fitted maximal effect; on the % scale 0 is the no-effect control and ±100 the full control effect; nearly all actives have a fitted effect of over 60% in size
#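 Kinetic colorimetric format: TGR-catalysed, NADPH-driven DTNB reduction monitored via TNB absorbance. Enzyme dispensed at 20 nM; compound exposure 15 min at room temperature before reaction start.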
# An asterisk follows results filed as active; ? = inconclusive; . = no result given; ! = repeats disagree; [ ] = remark or other dose. Most compounds without a hit are left out; they make up all but 15% or so of the library. Unless noted, the call rests on the fitted dose curve; in most records, active means well fitted curve in the direction sought with a large enough effect; inconclusive means small, poorly fitted or top-dose-only effect, or another doubt; inactive means no such curve, though single readings can be large; an effect the other way counts as inactive or inconclusive.
SMILES,Pf growth 96h,HCV inh,Pf growth 48h,SARS PLP yeast,HCMV inh,Sm TGR block
CC1(C)CC(=O)C(N=Nc2cccc(F)c2C#N)=C(O)C1,8.6%,-22.7%,16.0%,1.9%,17.6,14.1µM*
O=C(N/N=C/c1ccccc1)c1cccc2ccccc12,.,-5.9%,.,.,-20.1,.
N/C(=N\OC(=O)c1ccc(F)cc1)c1ccccc1,10.4µM*,1.9%,34.4%,-14.7%,39.5,8.6%
Cc1cc(N2CCOCC2)nc2ccc(NC(=S)N3CCN(c4ccccc4)CC3)cc12,?,?,?,0.3%,?,-5.0%
CCCCNC(=O)CS(=O)Cc1nc(-c2cccc(C)c2)oc1C (configuration not stated),0.104µM*,-5.5%,.,7.7%,16.1,?
CC(C)c1ccc(NC(=O)C2CSC3(C)CCC(=O)N23)cc1 (configuration not stated),-17.8%,1.9%,-6.8%,4.0%,9.2,6.5%
C/C(CCc1ccc2c(c1)OCO2)=N\NC(=O)c1ccccc1Br,15.2%,16.7%,12.2%,-6.1%,9.9,9.0%
O=C(Nc1ccc(Br)cc1)c1nn(C23CC4CC(CC(C4)C2)C3)cc1Br,0.185µM*,2.6%,?,-4.3%,-26.5,-26.0%
CC(C)Oc1cccc(C(=O)C2CCCN(Cc3cccn3-c3cccnc3)C2)c1 (configuration not stated),11.7µM*,11.2µM*,?,11.9%,4.2,?
CCc1nn(CC(=O)NCc2cccnc2)c(=O)c2cc3occc3n12,10.4µM*,?,23.6%,3.6%,-24.1,-11.0%
COc1ccc(-c2csc3ncnc(N4CCN(c5ccccc5Cl)CC4)c23)cc1,?,?,?,-3.5%,-39.9,7.6%
O=C(CCC1CCCC1)Nc1cc(Cl)ccc1N1CCOCC1,8.28µM*,-6.0%,?,1.0%,?,3.0%
Cc1ccc(-c2cc(C(=O)N/N=C/c3ccco3)[nH]n2)cc1,-8.2%,-1.2%,11.7µM*,-9.8%,-5.8,60.3%
CC1CCN(C(=O)C2CCCN2S(=O)(=O)c2ccc(Cl)cc2)CC1 (configuration not stated),?,7.3%,-4.5%,3.8%,?,-6.8%
O=C(COc1ccc2c(c1)OCO2)NCc1cccs1,.,11.0%,.,-0.3%,41.5,.
Cc1ccc(NC(=O)NCc2ccc3[nH]c(C)cc3c2)cc1,56.4%,?,-11.8%,-0.4%,-84.2*,-14.0%
CN(Cc1cccnc1)C(=O)c1cc(COc2ccc3c(c2)CCCC3)on1,3.6%,.,?,-12.0%,-65.1*,-22.8%
O=S(=O)(Nc1ccc2c(c1)OCCO2)c1cccc2nsnc12,?,25.7%,.,1.8%,-68.0*,0.0%
C1=CC2c3ccccc3NC(c3ccncc3)C2C1 (configuration not stated),13.1µM*,-35.1%,?,0.3%,-12.1,2.51µM*
Cc1ccc(Nc2nc3ccccc3nc2Nc2c(C)n(C)n(-c3ccccc3)c2=O)cc1,46.5%,1.4%,-17.9%,5.9%,-28.1,-12.4%
Cc1cc(N)n2nc(C(F)(F)F)nc2n1,-12.5%,10.7%,-30.4%[5.75 µM],27.1%,-91.6*,-10.1%
O=C(OCC(O)CO)c1ccccc1Nc1ccnc2cc(Cl)ccc12 (configuration not stated),?,?,8.28µM*,8.8%,-0.3,-5.2%
CN1C(=O)N(CC(=O)Nc2sccc2C(N)=O)C(=O)C12CCCCC2,?,-8.2%,-7.5%,5.0%,-3.5,-18.6%
Cc1ccc(CNS(=O)(=O)NCc2cccs2)cc1,17.6%,-12.1%,-8.9%,1.2%,59.8,49.7%
Cc1ccccc1C(=O)NNC1CC(=O)N(c2ccc3c(c2)OCCO3)C1=O (configuration not stated),43.0%,26.1%,-1.7%,-1.3%,-23.8,2.7%
SMILES,Pf growth 96h,HCV inh,Pf growth 48h,SARS PLP yeast,HCMV inh,Sm TGR block
C/C(=N\NC(=O)Cc1ccc(Cl)cc1)c1ccccc1O,-88.8%,?,?,-2.5%,-67.2*,0.1%
COc1ccc(CCNC(=O)c2cc(-c3ccccc3)c(N3CCOCC3)s2)c(OC)c1OC,?,10µM*,?,-7.2%,-30.1,-6.4%
O=c1[nH]n2c(=O)c3c([nH]c2c1N=Nc1cccc(Cl)c1)CCC3,?,22.1%,-19.2%,4.4%,22.1,-2.5%
CCc1cccc(NC(=O)CSc2n[nH]c(-c3ccccc3Cl)n2)c1,.,.,.,.,?,6.6%
COc1cccc(C(c2nnnn2C2CCCC2)N2CCN(C/C=C/c3ccccc3)CC2)c1OC (configuration not stated),.,.,.,.,-21.3,.
CC(=O)Nc1ccc(NC(=O)C(C)OC(=O)c2c(C)nn(-c3ccccc3)c2Cl)cc1 (configuration not stated),?,-6.6%,?,-2.8%,14.2,0.9%
CC(C)(C)C(=O)Nc1c2c(nn1-c1ccccc1)CSC2,-18.2%,1.4%,0.2%,2.5%,0.0,?
CN1C(=O)C(CC(=O)NCCc2ccccc2)N(NC(=O)c2ccc(Cl)cc2)C1=S (configuration not stated),-15.2%,-7.7%,?,-0.2%,-74.3*,13.3%
COc1ccc(Cl)cc1NC(=O)N1CCN(CCc2ccccc2)CC1,1.1%,?,?,-1.0%,-2.2,0.0%
CCCCn1c2nc3ccccc3nc2c2c(=O)n(CCC)cnc21,?,-7.1%,?,-0.7%,-23.7,3.3%
Nc1ccc2nc(-c3cc(Cl)c(N)c(Cl)c3)[nH]c2c1,?,11.2µM*,2.94µM*,-5.3%,152.0,-0.8%
COC(=O)c1cc(S(=O)(=O)n2nc(C)cc2C)c(Cl)cc1Cl,-7.5%,19.3%,14.2%,2.5%,.,-0.7%
O=C(NCCN1CCOCC1)Nc1ccc(Cl)cc1,4.65µM*,-4.1%,30.9%,-0.8%,60.9,5.1%
CC(CCc1ccccc1)NC(=O)C1CCN(S(=O)(=O)c2ccc(F)cc2)CC1 (configuration not stated),?,?,-15.1%,1.9%,5.6,-20.1%
O=C(Cn1cc2c(n1)CCCCC2)NC1CCN(Cc2ccccc2)CC1,11.7µM*,?,.,-3.4%,-33.3,-1.5%
C[C@@H]1CN([C@@H](C)CO)C(=O)Cc2cc(NC(=O)Nc3ccc(C(F)(F)F)cc3)ccc2O[C@@H]1CN(C)S(=O)(=O)c1ccc(Cl)cc1,.,?,.,-12.4%,-29.0,.
COc1ccc(N2CCN(C(=O)CSc3nnc4n3C(C)(C)Cc3ccccc3-4)CC2)cc1,?,?,11.7µM*,-2.7%,-63.6*,1.8%
COC(=O)c1ccc(CSc2nc3c(c(=O)n2-c2ccccc2)SCC3)o1,?,?,10.4µM*,10.6%,-22.1,-12.9%
CCC(=O)Nc1nc2n(n1)C(c1ccc(OC)cc1)C=C(c1ccccc1)N2 (configuration not stated),?,.,.,7.9%,.,4.47µM*
C=C1C(=O)C23CCC4C(C)(C(=O)OC)CCCC4(C)C2CCC1(O)C3 (configuration not stated),.,3.16µM*,.,.,-98.6*,.

# Assay outcomes as filed in PubChem BioAssay.
